In PMC10726135, “HNF4α isoforms regulate the circadian balance between carbohydrate and lipid metabolism in the liver” one finds binding signal data, which are given here for 47 sequences.

The full ranking holds about 18,000 sequences; the median of “log2 normalized intensity” is about 0.36, and the highest 2% start at about 7.3. The sample as a whole holds a higher share of the highest values than the screen did.

The experiment has as its target T1, HNF4alpha8 (COS-7 nuclear extract) (Homo sapiens, UniProt P41235-5 1-452).
T1 sequence: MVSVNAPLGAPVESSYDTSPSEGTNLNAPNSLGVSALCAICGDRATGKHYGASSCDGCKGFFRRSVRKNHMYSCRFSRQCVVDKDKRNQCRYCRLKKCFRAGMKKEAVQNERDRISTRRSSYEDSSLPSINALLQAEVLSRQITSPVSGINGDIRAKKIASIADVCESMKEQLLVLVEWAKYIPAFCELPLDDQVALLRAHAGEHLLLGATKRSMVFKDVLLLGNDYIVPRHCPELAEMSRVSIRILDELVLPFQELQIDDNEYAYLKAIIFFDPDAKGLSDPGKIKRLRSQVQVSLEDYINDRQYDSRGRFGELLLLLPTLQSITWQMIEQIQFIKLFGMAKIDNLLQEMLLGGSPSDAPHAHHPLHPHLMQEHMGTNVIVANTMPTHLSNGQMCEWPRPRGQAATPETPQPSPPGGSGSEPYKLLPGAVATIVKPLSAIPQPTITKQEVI
As to the kind of experiment: protein-binding microarray; COS-7 nuclear extract on double-stranded Agilent 4x180k PBM; binding buffer, salt, pH and temperature not given in the material; high values mean tight binding. Conditions: chain copies: 2; label: 3' end of strand 1 on the slide; dsDNA, one strand shown. In short, it runs like this:
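A custom Agilent SurePrint G3 4x180k array, spotted in quadruplicate with ~44,000 test sequences as ~60-nt oligonucleotides made double-stranded, was incubated with nuclear extracts. The extracts came from COS-7 cells transiently transfected by CaPO4 with a human HNF4α isoform expression vector. Bound HNF4α was imaged on an Agilent G2565CA scanner at 2-µm resolution, and the binding signal was taken as Agilent software's background-corrected, normalized gProcessedSignal.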
“TCTTCTCAGTGTTTTGGGTCCTACAGAACCGCCTAGGGAGATTAGAGTATCGGTCGA”: the binding signal turned out to be 0.643 log2 normalized intensity. On to “GAAGATCGCAGACTTTGGACTCTGCAAGGAGCCTAGGGAGATTAGAGTATCGGTCGA”, for which the binding signal turned out to be 6.68 log2 normalized intensity. Consider “AGTGGACTTTGACCTTGTTTTCAATGACTAGCCTAGGGAGATTAGAGTATCGGTCGA”, for which the binding signal was found to be 7.8 log2 normalized intensity. Take “AATGTGCCCTTTGACCTCTCTCTCCTAACTGCCTAGGGAGATTAGAGTATCGGTCGA”: the binding signal is 7.21 log2 normalized intensity.

For “ATCTTTGACCTGGAGCATGACCCTTTGCAGGCCTAGGGAGATTAGAGTATCGGTCGA”, the binding signal is 3.64 log2 normalized intensity. The result for “TAGCTTTAGCCGGACTTTGTCCTTTGATTTGCCTAGGGAGATTAGAGTATCGGTCGA” reads 7.5 log2 normalized intensity; that for “AACCTCCTTTGAGATAGCTATGATTATCCTGCCTAGGGAGATTAGAGTATCGGTCGA”, -0.867 log2 normalized intensity.

With “TAGGTTTGTGAGTCCAAAGGTCAGCCGGGGGCCTAGGGAGATTAGAGTATCGGTCGA”, the binding signal worked out at 8.36 log2 normalized intensity. “TGACCTTTGCATTCTTACCCAAGCCCCAAAGCCTAGGGAGATTAGAGTATCGGTCGA”: the binding signal was 4.12 log2 normalized intensity. In the case of “TTGCCAGTTCCCATTTGCGCTGGTTTTATGGCCTAGGGAGATTAGAGTATCGGTCGA”, the binding signal turned out to be 1.65 log2 normalized intensity.

“AGATGGTCAAAGGTTGATGGTATGTTTCAGGCCTAGGGAGATTAGAGTATCGGTCGA”: the binding signal stood at 3.86 log2 normalized intensity. “CAGGACTGCGTAACTTACAGTGCACTTTGAGCCTAGGGAGATTAGAGTATCGGTCGA”: the binding signal was determined as 5.6 log2 normalized intensity. The result for “GAGGTGTCAGCCACCCCTCCTCCTGGGGGCGCCTAGGGAGATTAGAGTATCGGTCGA” reads 2.93 log2 normalized intensity. Consider “GCAGTTTTTGATCAAGGAGGACTTTGGAATGCCTAGGGAGATTAGAGTATCGGTCGA”, for which the binding signal was determined as 7.54 log2 normalized intensity. Then “ATATCCCTGAGAGGCCAGTTTGACCTTTGCGCCTAGGGAGATTAGAGTATCGGTCGA”, with 8.82 log2 normalized intensity; and “AACTTTTCCATGTCCAAAGGTCTTCATGAGGCCTAGGGAGATTAGAGTATCGGTCGA”, with 4.33 log2 normalized intensity; and “GGAGACCACTGGTGTAAGCTCTGGAGTCCAGCCTAGGGAGATTAGAGTATCGGTCGA”, with 1.64 log2 normalized intensity.

Consider “CACAGCTGGACTTTGGCTGCAAAATTTGAAGCCTAGGGAGATTAGAGTATCGGTCGA”, for which the binding signal was determined as 3.88 log2 normalized intensity. In the case of “AGTGCACCTTAATAAGCACATTCCTTTCCCGCCTAGGGAGATTAGAGTATCGGTCGA”, the binding signal came out at -0.98 log2 normalized intensity.

“GCAACCTTTGCTCTCCCTCCTCTCTGAGCAGCCTAGGGAGATTAGAGTATCGGTCGA”: the binding signal was 2.28 log2 normalized intensity.

As for “ATCCCGTGGACTTTGCCTGCCCATCCCGTGGCCTAGGGAGATTAGAGTATCGGTCGA”, the binding signal stood at 4.23 log2 normalized intensity. For the sequence “AAGAGCTGAGGAAGTGCTGACCTTTGGTCTGCCTAGGGAGATTAGAGTATCGGTCGA”, the binding signal amounted to 7.88 log2 normalized intensity. Then “TCTTGGAATGTTGAACCTTTCTTTGTCTTTGCCTAGGGAGATTAGAGTATCGGTCGA”, with 2.31 log2 normalized intensity; and “CCACTAGAGAGACCGTCCCTGGGTACAACTGCCTAGGGAGATTAGAGTATCGGTCGA”, with 1.33 log2 normalized intensity. Regarding “CTTAGAATCGAATTGTGAAACTCAGAATCAGCCTAGGGAGATTAGAGTATCGGTCGA”, the binding signal amounted to -0.796 log2 normalized intensity. For the sequence “AGATGGGGTGAACTTTGGACCACATATAGAGCCTAGGGAGATTAGAGTATCGGTCGA”, the binding signal is 7.98 log2 normalized intensity.

For “CTTTGGCCAAGGGCAGTGTTTGCCCAGCTTGCCTAGGGAGATTAGAGTATCGGTCGA”, the binding signal turned out to be 0.731 log2 normalized intensity. Then “AGGTTCCTCGCCTATGGTATGTATGGAATGGCCTAGGGAGATTAGAGTATCGGTCGA”, with 2.2 log2 normalized intensity; and “GGAGGTGACCTTTGGTTGTCCTTACTGCTAGCCTAGGGAGATTAGAGTATCGGTCGA”, with 4.22 log2 normalized intensity. On to “GCCACCCATCAGTGGACTTTGACCTTGTTTGCCTAGGGAGATTAGAGTATCGGTCGA”, for which the binding signal came to 10.8 log2 normalized intensity.

Consider “AGTTTGGTGGACTTTGGCCGTGAAGCCGTCGCCTAGGGAGATTAGAGTATCGGTCGA”, for which the binding signal turned out to be 6.75 log2 normalized intensity. Then “TTAGCTTCCTCCCTTGGAATGTGACCTTAGGCCTAGGGAGATTAGAGTATCGGTCGA”, with 5.27 log2 normalized intensity. As to “AGTGTAAGGACATTGCCCCCTATGTAAAGGGCCTAGGGAGATTAGAGTATCGGTCGA”, the binding signal was 4.09 log2 normalized intensity. The result for “ATCCTTCTTGACCAGGCAAGCTTGACCTTTGCCTAGGGAGATTAGAGTATCGGTCGA” reads 7.77 log2 normalized intensity. Regarding “GTGCTGGTACATAGCAGGGGTTAGGTAAACGCCTAGGGAGATTAGAGTATCGGTCGA”, the binding signal was -0.36 log2 normalized intensity. The result for “CTGAACTTTAAACTGGTGTGTCTTGCCTTTGCCTAGGGAGATTAGAGTATCGGTCGA” reads 2.42 log2 normalized intensity. In the case of “GGGCTTTTGTCACATTCCAGACTTTGTACAGCCTAGGGAGATTAGAGTATCGGTCGA”, the binding signal worked out at 5.85 log2 normalized intensity. Then “TGTCCCTCCTGACCTTTGGACTTGATAGAGGCCTAGGGAGATTAGAGTATCGGTCGA”, with 9.7 log2 normalized intensity; and “GAGGTTCCTGGAACTCTGACCTTTGCCCCCGCCTAGGGAGATTAGAGTATCGGTCGA”, with 10.3 log2 normalized intensity; and “CCTCTTTGAGTCTGGTGTTCTCTTGGCCAAGCCTAGGGAGATTAGAGTATCGGTCGA”, with 1.63 log2 normalized intensity. With “AATCATGGGCCCACAGATGATCAAAGGTCAGCCTAGGGAGATTAGAGTATCGGTCGA”, the binding signal amounted to 7.91 log2 normalized intensity. “GAAGCTGGTAGCATGGCTCAGTCCAAGTCCGCCTAGGGAGATTAGAGTATCGGTCGA”: the binding signal was 0.896 log2 normalized intensity. The result for “ACACTGGGCTAGAGGTCTTAATCTTTTTACGCCTAGGGAGATTAGAGTATCGGTCGA” reads 1.15 log2 normalized intensity; that for “CTGTCGTCCCAGGGCAAAGGTCACCAGCTAGCCTAGGGAGATTAGAGTATCGGTCGA”, 7.57 log2 normalized intensity. Then “CAGTCACAGCAGTGGACTTTGACCTTGGCAGCCTAGGGAGATTAGAGTATCGGTCGA”, with 9.69 log2 normalized intensity; and “GACCAGTCTGCCTGACTCCAGAGTCCAAACGCCTAGGGAGATTAGAGTATCGGTCGA”, with 4.23 log2 normalized intensity. As for “CTGGGATGAGATACCCATTCACATGACCTTGCCTAGGGAGATTAGAGTATCGGTCGA”, the binding signal worked out at 3.92 log2 normalized intensity.
